From PubChem BioAssay
The source made the active and inactive calls. Unless noted, no rule for the calls is given here.

Legend:
[1] = compounds binding Alexa647 anti-His antibody – biochemical, small-molecule microarray, 635 nm fluorescence, artefact control for SMM control protein annotation, primary screen (AID 1128); conditions: higher = more signal;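 also: score merges feature fluorescence with signal-to-noise for each printed compound spot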
[2] = test system: Human papillomavirus type 1a E7 protein (residues 1-88); assay: HPV1a E7 small-molecule binders, primary screen, biochemical, small-molecule microarray, residues 1-88, 635 nm (AID 1129); conditions: small-molecule microarray binding, fluorescence 635 nm; higher = more signal
[3] = target: Focal adhesion kinase 1 (Homo sapiens) (UniProt Q05397); assay: PTK2 protein binding on printed compound slides – biochemical, small-molecule microarray, 635/667 nm fluorescence, BSA, DTT, primary screen (AID 1130); conditions: 635 nm fluorescence, higher = more signal;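 also: composite of spot emission at 667 nm and signal to noise over triplicate slides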
[4] = test system: Fibrinogen (Alexa647-labelled); assay: Alexa647-fibrinogen binding to printed small molecules – biochemical, small-molecule microarray, 635/667 nm fluorescence, artefact control for SMM control-protein annotation, profiling panel (AID 1131); conditions: fibrinogen-A647 binding fluorescence, higher = more signal;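 also: z-score merges 667 nm fluorescence with per-spot signal-to-noise over triplicate slides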
[5] = target: Follistatin (Homo sapiens) (UniProt P19883); assay: FST protein binding to printed compounds – biochemical, small-molecule microarray, 635/667 nm fluorescence, primary screen (AID 1132); conditions: 635 nm fluorescence, higher = more signal
[6] = target: Fibroblast growth factor 2 (Homo sapiens) (UniProt P09038); assay: basic fibroblast growth factor binding to printed compounds – biochemical, small-molecule microarray, 635/667 nm fluorescence, primary screen (AID 1133); conditions: FGF2, fluorescence 635/667, higher = more signal
[7] = JC-1 mitochondrial potential readout, lung cancer cells – cell-based, A549, JC-1 fluorescence, basal, 24 h, 100 nL, profiling panel (AID 1138); conditions: higher = more signal;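 also: A549 lung adenocarcinoma cells under basal conditions with no added stimulus; test concentration not given here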
[8] = test system: Lefty1; assay: Lefty1 protein binding to printed compounds – biochemical, small-molecule microarray, 635/667 nm fluorescence, primary screen (AID 1139); conditions: fluorescence 635/667, higher = more signal
[9] = test system: wheat germ agglutinin (Triticum aestivum), Alexa647-labelled; assay: Alexa647-WGA lectin binding to printed small molecules – biochemical, small-molecule microarray, 635/667 nm fluorescence, artefact control for SMM control-protein annotation, profiling panel (AID 1140); conditions: WGA-A647 binding, 635 nm fluorescence, higher = more signal;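 also: score merges 667 nm feature emission with signal to noise over triplicate slides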
[10] = target: Luciferin 4-monooxygenase (Photinus pyralis) (UniProt P08659); assay: inhibition of purified Photinus pyralis luciferase – biochemical, luminescence, purified enzyme, 2006 set, primary screen (AID 1141); conditions: purified firefly luciferase, SteadyGlo luminescence, 30 min; higher = more signal, called active from +8 up or from −8 down;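 also: cell-free assay with purified firefly luciferase at 100 ng per well in PBS; test concentration not given here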
[11] = test system: Wnt5a (protein binding on small-molecule microarray); assay: small molecules binding Wnt5a protein – biophysical, small-molecule microarray, 635/667 nm fluorescence, primary screen (AID 1142); conditions: 635 nm fluorescence, higher = more signal;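 also: fluorescence read at 667 nm with signal to noise per printed feature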
[12] = ATP-based viability of Huh7 replicon cells – cell-based, CellTiter-Glo luminescence, basal, 48 h, cytotoxicity control for HCV replication inhibitor project, primary screen (AID 1143); conditions: higher = more signal, called active from +8 up or from −8 down;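 also: Huh7 hepatoma cells carrying a hepatitis C replication reporter with no stimulus; test concentration not given here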
[13] = Pseudomonas biofilm growth suppression – PAO1 strain, BacTiter-Glo luminescence, LB-PBS, primary screen (AID 1144); conditions: P. aeruginosa PAO1 biofilm, 12 h, higher = more signal
[14] = basal CRE-LacZ reporter activity in PC12 – cell-based, unstimulated, primary screen (AID 1145); conditions: no forskolin, luminescence, 4.5 h, higher = more signal, called active from +8 up or from −8 down
[15] = forskolin-driven CRE-LacZ activity in PC12 – cell-based, CRE-LacZ reporter, forskolin-stimulated, primary screen (AID 1146); conditions: luminescence, 4.5 h, higher = more signal, called active from +8 up or from −8 down;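 also: PC12 cells with 6xCRE LacZ reporter stimulated by forskolin 10 µM; beta-galactosidase reporter signal reflecting CREB driven transcription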
[16] = target: Streptavidin (Streptomyces avidinii) (UniProt P22629); assay: compounds binding control protein streptavidin – biophysical, small-molecule microarray, 635/667 nm fluorescence, artefact control for SMM compound annotation, primary screen (AID 1147); conditions: higher = more signal;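 also: signal reflects streptavidin binding to arrayed compounds as a control protein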
[17] = probe aInhba binding on compound microarray – biochemical, small-molecule microarray, 635/667 nm fluorescence, primary screen (AID 1148); conditions: higher = more signal;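 also: score merges 667nm spot fluorescence with signal-to-noise for antibody binding to printed compounds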
[18] = target: Torsin-1A (Homo sapiens) (UniProt O14656); assay: TOR1A wild-type binding on microarray – cell lysate, small-molecule microarray, lysate, 635/667 nm, primary screen (AID 1149); conditions: COS7 hTOR1A-WT lysate, 635 nm fluorescence, higher = more signal
[19] = target: Torsin-1A (Homo sapiens) (UniProt O14656); assay: torsin A mutant lysate binding on microarrays – cell lysate, small-molecule microarray, COS7 lysate, 635/667 nm fluorescence, primary screen (AID 1150); conditions: COS7 hTOR1A mutant lysate, 635 nm fluorescence, higher = more signal;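 also: score pools 667 nm emission and signal to noise measuring lysate protein binding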
[20] = test system: Sonic hedgehog protein (Shh); assay: Sonic hedgehog microarray binding compounds – biochemical, small-molecule microarray, 635/667 nm fluorescence, primary screen (AID 1151); conditions: 635 nm fluorescence, higher = more signal;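 also: Shh protein binding to compounds spotted on small-molecule microarray slides; score combines spot fluorescence intensity with signal-to-noise across triplicate slides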

Torsin-1A (Homo sapiens), sequence (O14656 whole entry, looked up): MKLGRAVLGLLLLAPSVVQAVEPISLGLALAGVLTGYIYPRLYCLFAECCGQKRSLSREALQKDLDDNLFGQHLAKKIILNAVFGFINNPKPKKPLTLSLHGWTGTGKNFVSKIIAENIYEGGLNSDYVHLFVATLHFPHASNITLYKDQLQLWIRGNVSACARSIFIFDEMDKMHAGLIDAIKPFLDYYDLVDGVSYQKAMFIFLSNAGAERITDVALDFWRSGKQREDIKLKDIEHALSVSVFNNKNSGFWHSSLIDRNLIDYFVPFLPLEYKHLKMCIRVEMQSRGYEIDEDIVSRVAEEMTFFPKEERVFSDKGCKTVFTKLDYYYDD
Fibroblast growth factor 2 (Homo sapiens), sequence (P09038 whole entry, looked up): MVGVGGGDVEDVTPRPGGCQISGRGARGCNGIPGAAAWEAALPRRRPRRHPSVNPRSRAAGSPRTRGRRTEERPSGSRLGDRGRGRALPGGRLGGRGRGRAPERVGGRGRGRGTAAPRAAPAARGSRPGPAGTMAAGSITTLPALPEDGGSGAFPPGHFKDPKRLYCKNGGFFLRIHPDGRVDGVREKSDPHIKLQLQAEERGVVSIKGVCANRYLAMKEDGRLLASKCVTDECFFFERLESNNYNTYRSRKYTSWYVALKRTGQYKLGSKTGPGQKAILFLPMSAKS
Luciferin 4-monooxygenase (Photinus pyralis), sequence (P08659 whole entry, looked up): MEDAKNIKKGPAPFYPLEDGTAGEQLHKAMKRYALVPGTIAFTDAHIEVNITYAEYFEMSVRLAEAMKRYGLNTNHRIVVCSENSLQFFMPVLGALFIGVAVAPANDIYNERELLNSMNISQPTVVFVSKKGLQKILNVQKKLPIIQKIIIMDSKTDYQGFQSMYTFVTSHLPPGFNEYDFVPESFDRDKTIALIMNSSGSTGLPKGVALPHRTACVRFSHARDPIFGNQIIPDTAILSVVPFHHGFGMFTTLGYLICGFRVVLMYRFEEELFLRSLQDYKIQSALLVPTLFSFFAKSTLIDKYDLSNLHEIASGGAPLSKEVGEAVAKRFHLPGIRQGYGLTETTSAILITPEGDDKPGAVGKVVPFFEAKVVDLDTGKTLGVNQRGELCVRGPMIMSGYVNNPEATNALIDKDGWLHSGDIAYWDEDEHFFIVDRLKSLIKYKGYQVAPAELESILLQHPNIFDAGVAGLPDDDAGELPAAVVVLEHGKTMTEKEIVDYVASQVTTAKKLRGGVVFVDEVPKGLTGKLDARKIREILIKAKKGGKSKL
Follistatin (Homo sapiens), sequence (P19883 whole entry, looked up): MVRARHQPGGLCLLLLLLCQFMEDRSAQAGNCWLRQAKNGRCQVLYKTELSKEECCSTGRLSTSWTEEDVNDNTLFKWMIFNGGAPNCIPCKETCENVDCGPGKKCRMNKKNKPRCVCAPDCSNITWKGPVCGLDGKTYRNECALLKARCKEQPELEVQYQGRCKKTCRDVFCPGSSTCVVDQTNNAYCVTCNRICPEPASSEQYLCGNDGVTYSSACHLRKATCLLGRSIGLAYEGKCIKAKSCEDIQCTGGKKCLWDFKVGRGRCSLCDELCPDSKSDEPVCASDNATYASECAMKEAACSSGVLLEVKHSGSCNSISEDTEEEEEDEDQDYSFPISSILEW
Streptavidin (Streptomyces avidinii), sequence (P22629 whole entry, looked up): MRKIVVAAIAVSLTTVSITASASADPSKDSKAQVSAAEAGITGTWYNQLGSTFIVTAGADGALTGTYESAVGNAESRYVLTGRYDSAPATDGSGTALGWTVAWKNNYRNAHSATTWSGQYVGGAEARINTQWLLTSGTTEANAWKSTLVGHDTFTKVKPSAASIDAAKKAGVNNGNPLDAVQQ
Focal adhesion kinase 1 (Homo sapiens), sequence (Q05397 whole entry, looked up): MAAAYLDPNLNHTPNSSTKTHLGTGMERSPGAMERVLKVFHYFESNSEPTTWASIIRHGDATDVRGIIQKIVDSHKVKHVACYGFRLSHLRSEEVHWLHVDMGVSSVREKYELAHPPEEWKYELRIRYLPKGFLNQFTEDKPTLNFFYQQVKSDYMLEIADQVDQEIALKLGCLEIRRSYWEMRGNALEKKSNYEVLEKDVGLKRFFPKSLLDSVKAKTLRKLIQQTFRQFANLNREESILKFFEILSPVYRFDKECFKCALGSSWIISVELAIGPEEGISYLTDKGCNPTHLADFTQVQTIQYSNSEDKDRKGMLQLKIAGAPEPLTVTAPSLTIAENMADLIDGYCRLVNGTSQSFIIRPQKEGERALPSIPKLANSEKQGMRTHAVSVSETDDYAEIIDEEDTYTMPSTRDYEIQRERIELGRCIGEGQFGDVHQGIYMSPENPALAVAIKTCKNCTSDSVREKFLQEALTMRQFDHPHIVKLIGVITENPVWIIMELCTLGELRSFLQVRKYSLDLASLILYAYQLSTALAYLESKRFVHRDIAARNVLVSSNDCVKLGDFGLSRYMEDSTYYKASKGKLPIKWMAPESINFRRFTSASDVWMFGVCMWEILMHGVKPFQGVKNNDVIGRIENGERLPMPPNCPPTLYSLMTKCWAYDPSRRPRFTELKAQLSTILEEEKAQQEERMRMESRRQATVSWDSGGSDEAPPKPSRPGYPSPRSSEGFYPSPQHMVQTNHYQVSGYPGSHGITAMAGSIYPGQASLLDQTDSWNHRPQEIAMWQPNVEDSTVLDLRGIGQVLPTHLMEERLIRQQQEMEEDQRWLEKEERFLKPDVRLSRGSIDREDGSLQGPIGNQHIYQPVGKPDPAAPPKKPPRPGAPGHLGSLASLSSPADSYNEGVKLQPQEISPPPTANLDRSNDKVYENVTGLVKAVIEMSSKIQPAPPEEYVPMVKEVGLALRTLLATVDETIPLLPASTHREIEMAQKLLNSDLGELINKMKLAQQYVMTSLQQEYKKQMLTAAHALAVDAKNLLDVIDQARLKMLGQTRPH

SMILES	composite z-score [1]	composite z-score [2]	composite z-score [3]	composite z-score [4]	composite z-score [5]	composite z-score [6]	z-score [7]	composite z-score [8]	composite z-score [9]	z-score [10]	composite z-score [11]	z-score [12]	z-score [13]	z-score [14]	z-score [15]	composite z-score [16]	composite z-score [17]	composite z-score [18]	composite z-score [19]	composite z-score [20]
C=C(/C(=C/C[C@H](OC(C)=O)c1ccc(OCCO)cc1)c1cnc2ccccc2c1)C(C)C	0.888	1.19	-0.0763	0.921	1.45	1.31	0.414	1.48	0.585	-0.477 (inactive)	0.826	-2.51 (inactive)	-1.37 (inactive)	2.06 (inactive)	-0.586 (inactive)	0.868	-0.108	0.55	1	2.21
CC(C)=CCCC(C)=CCON=C1C[C@@H](O)[C@@H](O)[C@@H]2[C@@H]3C(=O)N(C[C@@H]4CCCO4)C(=O)[C@@H]3CC[C@@H]12	0.875	1.13	0.121	0.971	1.06	1.07	-0.26	1.26	0.59	0.722 (inactive)	0.311	-0.678 (inactive)	0.518 (inactive)	-0.659 (inactive)	-0.227 (inactive)	-0.0996	-0.0933	2.06	2.01	1.73
O=C1C[C@]2(c3ccc([N+](=O)[O-])cc3)C(=O)N(CCN3CCOCC3)c3cc(CO)ccc3[C@H]2N1CC12CC3CC(CC(C3)C1)C2	-0.585	0.275	0.0816	-0.724	-0.377	-1.54	-0.869	-0.424	0.551	0.959 (inactive)	-0.433	-1.04 (inactive)	-0.954 (inactive)	0.324 (inactive)	0.247 (inactive)	-0.0783	-0.122	-0.967	-0.862	-0.509
COc1ccc(O[C@H]2C=C[C@@H](c3ccccc3)O[C@@H]2COC(=O)CCC(C)=NO[C@@H](C)c2cc(-c3c(C)cc(C)cc3C)no2)cc1	-0.566	-0.23	-0.174	-0.223	-1.32	-0.848	0.67	-0.773	-0.204	1.21 (inactive)	-0.61	-0.961 (inactive)	-0.587 (inactive)	-0.315 (inactive)	0.65 (inactive)	-0.987	-0.295	-1.29	-1.04	0.224
CCN(CC)c1ccc(N2CC=CC34O[C@@H]5/C=C\CCC(C)OC(=O)C5[C@H]3C(=O)N(CCCO)[C@@H]4C2=O)cc1 (stereo not given in full)	0.494	-0.191	-0.216	-0.892	-0.247	-0.615	0.881	-0.784	-0.529	-0.936 (inactive)	0.0023	-0.682 (inactive)	3.06 (inactive)	0.0564 (inactive)	-0.102 (inactive)	-0.946	-0.211	1.23	2.02	-0.403
CC(C)(C)OC(=O)CC[C@]1(C(N)=O)COC(c2ccc(OCCCO)cc2)=N1	1.3	0.804	-0.0765	0.29	1.1	1.13	-0.437	-1.08	0.43	-0.0436 (inactive)	0.681	0.0853 (inactive)	0.361 (inactive)	-0.585 (inactive)	-0.438 (inactive)	0.248	0.923	0.833	0.493	-0.769
Cc1ccc(S[C@]2(C(=O)O)CC(=O)N(Cc3ccccc3)[C@@H]2c2ccc(CO)cc2I)cc1	2.86	0.242	0.284	0.186	0.023	-0.697	0.305	-0.69	0.189	-0.57 (inactive)	-0.405	-1.32 (inactive)	0.116 (inactive)	1.97 (inactive)	1.63 (inactive)	0.556	-0.0963	-0.995	-0.604	-0.41
COc1ccc(O[C@@H]2[C@H](O)CO[C@H]2C=CC#Cc2ccccc2)cc1	1.1	-0.253	-0.267	0.73	0.356	0.341	-0.0963	0.407	0.535	-0.391 (inactive)	-0.02	0.163 (inactive)	0.995 (inactive)	0.201 (inactive)	0.415 (inactive)	-0.31	-0.0762	0.23	0.286	0.332
O=C1C[C@@H](O)[C@@H](O)[C@@H]2[C@@H]3C(=O)N(c4ccc(F)cc4F)C(=O)[C@@H]3CC[C@@H]12	0.408	0.709	-0.246	-0.518	0.312	0.294	0.245	0.379	0.044	-0.9 (inactive)	-0.0711	0.988 (inactive)	-0.356 (inactive)	0.792 (inactive)	-0.0611 (inactive)	0.254	-0.0887	0.243	0.149	0.786
O=C(CS)NCCCCCNC(=O)[C@H]1C[C@H]2C(=O)N3CCC[C@H]3C(=O)N2[C@H]1c1cccc(OCCO)c1	3.13	1.11	2.11	0.65	1.45	1.92	0.509	1.65	0.777	-1.22 (inactive)	0.76	0.0319 (inactive)	0.162 (inactive)	-0.126 (inactive)	0.899 (inactive)	0.0654	-0.016	0.581	0.751	1.99
